Experimental data published in PubChem BioAssay.
For part of these data: Measured potencies and affinities stand elsewhere. Activity calls are given as the source filed them.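 The calls were made as follows, unless noted: active = membrane potential signal rise above negative control mean plus 3 SD in both duplicates, also active in the earlier TRPC4 screen; inactive = the rest.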

Key:
[1] = test system: TRPC4 beta (transient receptor potential cation channel C4), mouse; experiment: TRPC4 cation channel opening, retest – cell-based, Fluo4 calcium, HEK293 TRPC4beta/mu-opioid, duplicates, 10 µM, confirmation (AID 2426;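 active = fluorescence ratio normalized to control raised more than 50% in primary screen plus both repeat runs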); conditions: Fluo4 calcium fluorescence, at 10 µM; hits give high values
[2] = test system: transient receptor potential cation channel C4 beta (TRPC4), mouse; experiment: TRPC4 cation channel opening, second retest – cell-based, second round, Fluo4, HEK293 TRPC4beta/mu-opioid, 1 µM, confirmation (AID 2461;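 active = primary screen active and over 50% activation in each of two duplicate runs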); conditions: Fluo4 calcium fluorescence, at 1 µM; hits give high values
[3] = test system: TRPC4 (transient receptor potential cation channel C4 beta), mouse; experiment: potentiation of DAMGO EC20 TRPC4 response – cell-based, second round, Fluo-4, HEK293 TRPC4beta/mu-opioid, 1 µM, confirmation (AID 2554;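 active = primary screen hit whose fluorescence ratio, in both repeats, exceeds the weak agonist control mean by 3 SD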); conditions: DAMGO EC20, Fluo-4 calcium flux, at 1 µM; hits give high values
[4] = test system: TRPC4 beta (transient receptor potential cation channel C4), mouse; experiment: potentiation of DAMGO EC20 TRPC4 response – cell-based, Fluo-4, HEK293 TRPC4beta/mu-opioid, confirmation (AID 2555;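 active = primary screen hit whose calcium fluorescence ratio, in both repeats, exceeds the weak agonist control mean by 3 SD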); conditions: DAMGO EC20, Fluo-4 calcium flux, at 10 µM; hits give high values
[5] = target: Short transient receptor potential channel 4 (Mus musculus) (UniProt Q9QUQ5); experiment: blockers of DAMGO-evoked TRPC4 calcium flux – cell-based, Fluo4, HEK293 TRPC4beta/mu-opioid, confirmation (AID 2636;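 active = calcium signal cut by more than 3 SD below the full-agonist control yet still positive, in both repeats and the earlier primary screen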); conditions: at 10 µM; hits give high values
[6] = target: Short transient receptor potential channel 4 (Mus musculus) (UniProt Q9QUQ5); experiment: blockers of DAMGO-evoked TRPC4 calcium flux – cell-based, second round, Fluo4, HEK293 TRPC4beta/mu-opioid, 1 µM, confirmation (AID 2637;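 active = calcium signal ratio cut to more than 3 SD under the fully stimulated control mean yet still positive, in both repeats and the primary screen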); conditions: at 1 µM; hits give high values
[7] = target: Short transient receptor potential channel 4 (Mus musculus) (UniProt Q9QUQ5); experiment: calcium entry via TRPC4 opening agents – cell-based, HEK293 TRPC4/mu-opioid, Fluo-4 calcium, dose response (AID 434937;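 active = primary screen activator hit with a dose response curve and TRPC4 channel activation at any tested dose; inactive = no activation, no dose response, or not a primary hit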)
[8] = target: Short transient receptor potential channel 4 (Mus musculus) (UniProt Q9QUQ5); experiment: potentiation of DAMGO-evoked TRPC4 calcium signal – cell-based, HEK293 TRPC4/mu-opioid, Fluo-4 calcium, EC20 DAMGO, dose response (AID 434941;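 active = earlier screen potentiator hit that boosts the TRPC4 ion channel at some dose, with a dose response; inactive = no potentiation, no dose response, or not a prior hit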;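 also: calcium entry triggered by an EC20 dose of DAMGO at the co-expressed mu-opioid receptor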)
[9] = target: Short transient receptor potential channel 4 (Mus musculus) (UniProt Q9QUQ5); experiment: block of DAMGO-driven TRPC4 calcium entry – cell-based, HEK293 TRPC4/mu-opioid, Fluo-4 calcium, dose response (AID 434942;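 active = primary screen inhibitor hit that blocks the TRPC4 channel at some tested dose, yielding a dose curve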)
[10] = target: Short transient receptor potential channel 6 (Mus musculus) (UniProt Q61143); experiment: TRPC6 blockade by TRPC4 inhibitor hits – cell-based, HEK293, membrane potential dye, duplicate, selectivity assay for TRPC4 inhibitor project, confirmation (AID 434948;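 active = active in primary screen and both duplicates, each dropping signal beyond three positive-control SD with fluorescence still positive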); conditions: HEK293 TRPC6, membrane potential dye fluorescence, at 10 µM, stimulated with maximal-effect acetylcholine; hits give high values
[11] = target: Short transient receptor potential channel 6 (Mus musculus) (UniProt Q61143); experiment: TRPC6 opening by TRPC4 activator hits – cell-based, HEK293, membrane potential dye, duplicate, selectivity assay for TRPC4 activator project, confirmation (AID 434950); conditions: HEK293 TRPC6, membrane potential fluorescence, at 10 µM; activation: hits give high values; outcome: activation;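 as to activation: 0% = buffer only wells and 100% = acetylcholine maximal-effect wells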
[12] = target: Short transient receptor potential channel 6 (Mus musculus) (UniProt Q61143); experiment: positive modulators of mouse TRPC6 channel – HEK293 cells, membrane potential dye, duplicate, selectivity assay for TRPC4 potentiator project, confirmation (AID 434952;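 active = compound raising the membrane signal above positive-control mean plus 3 SD in both repeats, and a primary screen hit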); conditions: HEK293 TRPC6, membrane potential dye fluorescence, at 10 µM, maximal acetylcholine added after compound; hits give high values
[13] = target: Short transient receptor potential channel 4 (Mus musculus) (UniProt Q9QUQ5); experiment: calcium flux activators in TRPC4/5HT1a cells, counter-screen for TRPC4 activator project, cell-based, second counter screen, HEK293 TRPC4/5HT1a, Fluo-4 (AID 434977;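 active = calcium signal rise above buffer-control mean plus 5 SD in both duplicates, and also a hit in the primary screen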); conditions: Fluo-4 calcium flux, at 10 µM; hits give high values
[14] = serotonin-gated TRPC4 signal block – cell-based, second counter screen, HEK293 TRPC4/5HT1a, Fluo-4, counter-screen for TRPC4 inhibitor project, confirmation (AID 434978;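 active = primary screen active whose calcium signal fell more than 3 SD beyond the full-serotonin control mean in both duplicate plates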;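 as to outcome: serotonin given first at submaximal then at maximal dose after compound preincubation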); conditions: Fluo-4 calcium flux, at 10 µM, serotonin added to trigger calcium flux; hits give high values
[15] = test system: TRPC4 (mouse), co-expressed with 5HT1a in HEK293; experiment: enhancement of serotonin-evoked TRPC4 response – cell-based, second counter screen, HEK293 TRPC4/5HT1a, Fluo-4, counter-screen for TRPC4 potentiator project, confirmation (AID 434979;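 active = signal rise over 3 SD above mean of control wells given weak agonist, in both repeats and first screen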); conditions: Fluo-4 calcium flux, at 10 µM, serotonin added at its EC20 dose; hits give high values
[16] = nonspecific calcium rise without TRPC4 – cell-based, HEK293 mu-opioid receptor line, counter-screen for TRPC4 activator project, confirmation (AID 449723;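 active = hit in primary screen, with calcium signal over 5 SD above buffer well mean in both duplicates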;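 also: counter screen cells carry the mu-opioid receptor alone and lack TRPC4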); conditions: HEK293 mu-opioid cells, Fluo-4 calcium fluorescence, at 10 µM; hits give high values
[17] = nonspecific potentiation of DAMGO calcium response – cell-based, HEK293 mu-opioid receptor line, counter-screen for TRPC4 allosteric potentiator project, confirmation (AID 449724;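 active = calcium signal rise more than 3 SD above the low-dose agonist control mean, in both duplicate plates and the primary screen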); conditions: HEK293 mu-opioid receptor cells, Fluo-4 calcium flux, at 10 µM, compound added before EC20 DAMGO stimulus; hits give high values

Chain of Short transient receptor potential channel 4 (Mus musculus) (Q9QUQ5 whole entry, looked up): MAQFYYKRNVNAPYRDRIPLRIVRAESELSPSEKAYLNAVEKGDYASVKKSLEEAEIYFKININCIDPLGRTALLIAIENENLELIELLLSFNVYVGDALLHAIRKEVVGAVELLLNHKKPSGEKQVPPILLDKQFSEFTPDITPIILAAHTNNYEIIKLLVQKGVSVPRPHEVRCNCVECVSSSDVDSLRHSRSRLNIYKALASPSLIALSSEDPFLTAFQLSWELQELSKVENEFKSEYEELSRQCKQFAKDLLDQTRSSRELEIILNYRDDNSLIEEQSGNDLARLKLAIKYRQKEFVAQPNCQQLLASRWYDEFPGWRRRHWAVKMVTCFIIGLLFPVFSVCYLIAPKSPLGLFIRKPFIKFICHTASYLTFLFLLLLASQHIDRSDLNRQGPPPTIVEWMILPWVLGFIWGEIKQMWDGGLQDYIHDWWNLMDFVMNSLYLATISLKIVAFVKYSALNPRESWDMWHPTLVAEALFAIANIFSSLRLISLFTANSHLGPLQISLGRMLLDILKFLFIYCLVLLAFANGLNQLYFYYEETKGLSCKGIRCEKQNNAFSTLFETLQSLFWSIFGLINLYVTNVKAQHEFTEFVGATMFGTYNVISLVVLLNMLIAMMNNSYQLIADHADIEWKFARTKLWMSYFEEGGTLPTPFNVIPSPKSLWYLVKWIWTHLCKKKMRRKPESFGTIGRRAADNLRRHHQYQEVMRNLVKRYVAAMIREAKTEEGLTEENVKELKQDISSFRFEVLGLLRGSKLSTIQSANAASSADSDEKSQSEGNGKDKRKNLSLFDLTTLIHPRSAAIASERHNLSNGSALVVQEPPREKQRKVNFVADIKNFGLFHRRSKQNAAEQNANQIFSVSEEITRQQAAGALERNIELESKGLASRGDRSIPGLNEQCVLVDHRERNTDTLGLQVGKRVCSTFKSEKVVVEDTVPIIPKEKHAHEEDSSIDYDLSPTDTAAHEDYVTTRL
Chain of Short transient receptor potential channel 6 (Mus musculus) (Q61143 whole entry, looked up): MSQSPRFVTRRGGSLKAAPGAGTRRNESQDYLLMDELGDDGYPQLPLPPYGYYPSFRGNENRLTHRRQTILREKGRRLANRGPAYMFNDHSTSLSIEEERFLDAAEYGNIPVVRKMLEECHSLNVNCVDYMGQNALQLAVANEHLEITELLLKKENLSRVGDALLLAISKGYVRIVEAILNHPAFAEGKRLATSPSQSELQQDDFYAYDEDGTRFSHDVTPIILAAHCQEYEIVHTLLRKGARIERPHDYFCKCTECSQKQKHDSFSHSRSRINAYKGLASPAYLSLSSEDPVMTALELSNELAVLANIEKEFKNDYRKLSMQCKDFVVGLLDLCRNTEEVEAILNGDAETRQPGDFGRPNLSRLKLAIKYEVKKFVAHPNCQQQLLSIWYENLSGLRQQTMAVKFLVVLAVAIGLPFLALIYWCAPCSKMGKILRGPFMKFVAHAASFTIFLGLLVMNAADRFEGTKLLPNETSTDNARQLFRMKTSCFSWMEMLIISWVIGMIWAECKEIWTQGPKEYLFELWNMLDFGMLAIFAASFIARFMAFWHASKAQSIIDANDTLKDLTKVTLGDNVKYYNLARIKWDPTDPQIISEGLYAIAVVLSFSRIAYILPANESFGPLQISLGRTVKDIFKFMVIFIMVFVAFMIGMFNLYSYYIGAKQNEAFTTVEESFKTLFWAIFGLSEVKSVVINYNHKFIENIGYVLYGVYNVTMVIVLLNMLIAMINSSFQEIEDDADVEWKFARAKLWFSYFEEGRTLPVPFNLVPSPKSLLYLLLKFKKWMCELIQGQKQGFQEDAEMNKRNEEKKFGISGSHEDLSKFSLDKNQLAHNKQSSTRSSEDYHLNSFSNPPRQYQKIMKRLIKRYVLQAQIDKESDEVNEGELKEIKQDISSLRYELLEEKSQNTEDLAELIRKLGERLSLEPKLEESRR

CCN1CCN(CCC(=O)Nc2ccccc2OC)CC1
active: potentiation [4] 11% | potentiation [15] 17.3%
inactive: outcome [1] | outcome [2] | outcome [3] | outcome [5] | outcome [6] | outcome [7] | outcome [8] | outcome [9] | outcome [10] | outcome [11] | outcome [12] | outcome [13] | outcome [14] | outcome [16] | outcome [17]

CCN1CCCC1CNCc1ccc(Cl)cc1Cl (stereo not given)
active: potentiation [3] 11% | potentiation [4] 8% | potentiation [15] 12.9%
inactive: outcome [1] | outcome [2] | outcome [5] | outcome [6] | outcome [7] | outcome [8] | outcome [9] | outcome [10] | outcome [11] | outcome [12] | outcome [13] | outcome [14] | outcome [16] | outcome [17]

CCOc1cc(S(=O)(=O)N2CCN(C(=O)c3ccco3)CC2)ccc1F
active: potentiation [4] 12% | potentiation [15] 32%
inactive: outcome [1] | outcome [2] | outcome [3] | outcome [5] | outcome [6] | outcome [7] | outcome [8] | outcome [9] | outcome [10] | outcome [11] | outcome [12] | outcome [13] | outcome [14] | outcome [16] | outcome [17]

CC(NC(=O)c1ccccc1NC(=O)CN1CCc2ccccc2C1)c1ccccc1 (stereo not given)
inactive: outcome [1] | outcome [2] | outcome [3] | outcome [4] | outcome [5] | outcome [6] | outcome [7] | outcome [8] | outcome [9] | outcome [10] | outcome [11] | outcome [12] | outcome [13] | outcome [14] | outcome [16] | outcome [17]
active: potentiation [15] 20.3%

O=C(CSc1nnc(-c2ccccc2)o1)c1ccc2c(c1)OCCO2
inactive: outcome [1] | outcome [2] | outcome [3] | outcome [4] | outcome [5] | outcome [6] | outcome [7] | outcome [8] | outcome [9] | outcome [10] | outcome [11] | outcome [12] | outcome [13] | outcome [14] | outcome [15] | outcome [16] | outcome [17]

O=C(C[n+]1cc(-c2ccc(Br)cc2)n2c1CCCCC2)c1ccccc1
inactive: outcome [1] | outcome [2] | outcome [3] | outcome [4] | outcome [5] | outcome [6] | outcome [7] | outcome [8] | outcome [9] | outcome [10] | outcome [11] | outcome [12] | outcome [13] | outcome [14] | outcome [15] | outcome [16] | outcome [17]

O=C(COC(=O)CSc1ccc([N+](=O)[O-])cc1)NCCCc1ccccc1
inactive: outcome [1] | outcome [2] | outcome [3] | outcome [4] | outcome [5] | outcome [6] | outcome [7] | outcome [8] | outcome [9] | outcome [10] | outcome [11] | outcome [12] | outcome [13] | outcome [14] | outcome [15] | outcome [16] | outcome [17]

C=CCn1c(=N)n(CC(O)COc2ccccc2OC)c2ccccc21 (stereo not given)
inactive: outcome [1] | outcome [2] | outcome [3] | outcome [4] | outcome [5] | outcome [6] | outcome [7] | outcome [8] | outcome [9] | outcome [10] | outcome [11] | outcome [12] | outcome [13] | outcome [14] | outcome [15] | outcome [16] | outcome [17]

C/C(=N\N1CCN(C)CC1)c1ccc(Cl)c(Cl)c1
inactive: outcome [1] | outcome [2] | outcome [3] | outcome [4] | outcome [5] | outcome [6] | outcome [7] | outcome [8] | outcome [9] | outcome [10] | outcome [11] | outcome [12] | outcome [13] | outcome [14] | outcome [16] | outcome [17]
active: potentiation [15] 13.3%

CCOc1cc2[nH]c(=S)n(C3CC3)c(=O)c2cc1OCC
inactive: outcome [1] | outcome [2] | outcome [3] | outcome [4] | outcome [5] | outcome [6] | outcome [7] | outcome [8] | outcome [9] | outcome [10] | outcome [11] | outcome [12] | outcome [13] | outcome [14] | outcome [15] | outcome [16] | outcome [17]

COc1cccc(OCCOCCNCCO)c1
active: activation [11] 33.5%
inactive: outcome [1] | outcome [2] | outcome [3] | outcome [4] | outcome [5] | outcome [6] | outcome [7] | outcome [8] | outcome [9] | outcome [10] | outcome [12] | outcome [13] | outcome [14] | outcome [15] | outcome [16] | outcome [17]

CC(=O)c1ccc(N2CCN(C(=O)C3CCN(S(=O)(=O)c4ccc5c(c4)CC(C)N5C(=O)C4CC4)CC3)CC2)cc1 (stereo not given)
active: potentiation [4] 9% | potentiation [15] 14.8%
inactive: outcome [1] | outcome [2] | outcome [3] | outcome [5] | outcome [6] | outcome [7] | outcome [8] | outcome [9] | outcome [10] | outcome [11] | outcome [12] | outcome [13] | outcome [14] | outcome [16] | outcome [17]

COc1cc(CN2CCC(CO)(CCOc3ccccc3)CC2)cc(OC)c1
active: inhibition [5] 87% | inhibition [14] 43.6%
inactive: outcome [1] | outcome [2] | outcome [3] | outcome [4] | outcome [6] | outcome [7] | outcome [8] | outcome [9] | outcome [10] | outcome [11] | outcome [12] | outcome [13] | outcome [15] | outcome [16] | outcome [17]

CCOC(=O)C1NN=C(C(=O)c2ccccc2)C1c1ccc(Cl)cc1 (stereo not given)
inactive: outcome [1] | outcome [2] | outcome [3] | outcome [4] | outcome [5] | outcome [6] | outcome [7] | outcome [8] | outcome [9] | outcome [10] | outcome [11] | outcome [12] | outcome [13] | outcome [14] | outcome [15] | outcome [16] | outcome [17]

O=[N+]([O-])c1cc([N+](=O)[O-])c2oc(-c3ccccc3)c(Br)c2c1O
inactive: outcome [1] | outcome [2] | outcome [3] | outcome [4] | outcome [5] | outcome [6] | outcome [7] | outcome [8] | outcome [9] | outcome [10] | outcome [11] | outcome [12] | outcome [13] | outcome [14] | outcome [15] | outcome [16] | outcome [17]
